BaF3 tox: reduces parental Ba/F3 cell viability, JAK2V617F counter-screen; CellTiter-Glo ATP luminescence; inhibition, % at 5.6 µM; 1.1% of 220,000 active; AID 1486;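 active = inhibition above a per-campaign cutoff, the mean inhibition of all tested compounds plus 3 SD, cut at about 27% in these data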;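 also: 0% = DMSO wells and 100% = JAK Inhibitor I control wells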
IEC-6 tox-1: counter-screen for KLF5 inhibitors: cytotoxicity in IEC-6 cells; IEC-6 cytotoxicity, luminescence viability; inhibition, % at 5 µM; 0.78% of 290,000 active; in the data active = inhibition above about 22%;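 also: 0% = plate median of test compound wells and 100% = cytotoxic reference compound wells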
KLF5 inh: suppresses KLF5 promoter-driven expression; 0.23% of 290,000 active; AID 1700; DLD-1 KLF5 promoter-luciferase reporter, luminescence; inhibition, % at 5 µM;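 active = inhibition above a per-plate limit of that plate's mean compound inhibition plus 3 SD, cut at about 60% in these data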;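 also: 0% = DMSO wells and 100% = LY294002 at 200 µM; higher means less KLF5 promoter-driven luciferase light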
APP 5UTR inh: APP translation inhibition; 0.82% of 190,000 active; inhibition, % at 2 µM; AID 1285; SH-SY5Y APP 5'UTR-luciferase reporter, luminescence;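 active = inhibition above a set limit, derived from the sample mean plus 3 SD, cut at about 45% in these data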
Ba/F3 V617F tox: loss of viability in JAK2V617F-driven Ba/F3 cells; 1.1% of 220,000 active; Ba/F3 EpoR-JAK2V617F viability, ATP luminescence; AID 1446; inhibition, % at 5.6 µM;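 active = inhibition above the campaign mean plus 3 SD over all tested compounds, cut at about 24% in these data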;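 also: cytokine-independent growth of Ba/F3 cells driven by EpoR plus mutant JAK2; 0% = DMSO-treated cells and 100% = JAK inhibitor I control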
aSyn 5UTR inh: MLPCN primary screen, SNCA 5' untranslated region; 0.82% of 300,000 active; inhibition, % (tested at 7.5 µM); alpha-synuclein 5'UTR reporter, inhibitor activity; AID 1813; in the data active = inhibition above about 60%;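 also: H4 neuroglioblastoma cells stably carrying SNCA 5'UTR luciferase fusion; 0% = DMSO wells and 100% = positive control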
KLF5 confirm: confirmation of KLF5 inhibitors; inhibition, % at 4 µM; 79% of 610 active; shares compounds with KLF5 inh; DLD-1 KLF5 promoter firefly luciferase reporter, luminescence; AID 1834;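 active = inhibition above a set limit taken from the earlier primary screen, cut at about 63% in these data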;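 also: 0% = DMSO wells and 100% = LY294002 at 200 µM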
IEC-6 tox-2: counter-screen for KLF5 inhibitors: cytotoxicity in rat IEC-6 cells | shares compounds with KLF5 inh | IEC-6 rat intestinal cells, viability luminescence | inhibition, % at 4 µM | 56% of 610 active; in the data active = inhibition above about 23%;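 also: cells exposed to compounds for 48 hours before viability read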
* hit, by the source's call; . = not tested or not shown. Shown are actives, neighbours in structure and some others; about 2.2% of the full set was active somewhere.

SMILES | BaF3 tox | IEC-6 tox-1 | KLF5 inh | APP 5UTR inh | Ba/F3 V617F tox | aSyn 5UTR inh | KLF5 confirm | IEC-6 tox-2
CCOC(=O)COc1cccc2c(=O)n(CC(=O)NCc3ccc(F)cc3)ccc12 | 68* | 7 | 63* | . | 72* | 75* | 80* | 23*
CCc1ccn2cc(-c3ccc4c(c3)OCO4)nc2c1 | 7 | 6 | 66* | . | 6 | 107* | 62* | 6
COCCNC(=S)NC(=O)c1ccc(C(C)(C)C)cc1 | 11 | 4 | -26 | -10 | 1 | -91 | . | .
CSCCOC(=O)C1=C(C)NC(=O)NC1c1ccc2c(c1)OCO2 (configuration not stated) | . | 5 | -8 | . | . | 9 | . | .
O=C(O)c1ccc(N/N=C/c2ccc3nccnc3c2)cc1 | 2 | 3 | 98* | . | 5 | 94* | 103* | 2
CSc1cccc(NC(=O)C(=O)NCc2ccccc2)c1 | 1 | -10 | -4 | . | -1 | -14 | . | .
CCc1ccn2cc(-c3cc(-c4ccccc4)no3)nc2c1 | -4 | 19 | 84* | . | 4 | 94* | 82* | -2
COc1ccccc1NC1=C(N2CCCCC2)C(=O)c2ccccc2C1=O | 100* | 11 | 80* | -11 | 101* | 51 | 90* | 20
O=[N+]([O-])c1nn(-c2ccc3c(c2)OCCO3)n(O)c1=Nc1ccccc1 | 9 | -3 | 72* | 38 | 2 | 80* | 82* | 2
Cc1nn(-c2ccccc2)c(C)c1/C=N/NC(=O)c1cc(-c2cccs2)[nH]n1 | 73* | 72* | 82* | 93* | 71* | 46 | 77* | 69*
Cc1nc2ccccn2c1-c1csc(Nc2cccc(O)c2)n1 | 78* | 5 | 74* | 89* | 80* | 49 | 68* | 4
Cc1ccsc1/C=N/Nc1ccc(C(=O)O)cc1 | . | 9 | 63* | . | . | 64* | 44 | -5
Cc1cccc(NC(=O)COC(=O)c2cccc3c2C(=O)c2ccccc2C3=O)c1C | 2 | 1 | -10 | 5 | -3 | 30 | . | .
CC(=O)c1sc(NC(=O)CN2C(=O)C3CC=CCC3C2=O)nc1-c1ccccc1 (configuration not stated) | . | . | . | . | . | -6 | . | .
O=C1CCCc2nc3c(cc21)C(O)Oc1ccccc1-3 (configuration not stated) | -2 | 2 | 110* | -10 | -2 | -31 | -4 | 5
CSc1ccc(/C=N/Nc2cccc(C(=O)O)c2)cc1 | 2 | -8 | -73 | 8 | 1 | . | . | .
Cc1ccc(OCC(O)CN2CC3(C)CC2CC(C)(C)C3)cc1 (configuration not stated) | 4 | -2 | 8 | 7 | -3 | -22 | . | .
O=C(Nc1cc(-c2nc3ncccc3o2)ccc1Cl)c1cccs1 | . | 8 | -20 | . | . | -28 | . | .
COc1cc(OC)c2cc(C(=O)N/N=C/c3ccccc3O)[nH]c2c1 | . | 15 | 84* | . | . | -31 | 57 | 2
CC(NC(=O)c1ccc2c(c1)C(=O)N(Cc1cccnc1)C2=O)c1ccccc1 (configuration not stated) | . | 11 | -6 | . | . | -2 | . | .
O=C(CCl)Nc1cc(SCC(O)CO)cc([N+](=O)[O-])c1 (configuration not stated) | 99* | 14 | 84* | -16 | 99* | 110* | 112* | 34*
Cc1ccc(C(=O)Nc2ccc3c(c2)OCCO3)c(Cl)c1 | . | 3 | 78* | . | . | 80* | 38 | 6
O=c1[nH]c(=O)n([C@H]2C[C@H](O)[C@@H](CO)O2)cc1F | 97* | 94* | 62* | 69* | 100* | 80* | 45 | 87*
O=[N+]([O-])c1ccc(O)c(-c2cc(C(F)(F)F)nc(-c3ccccc3)n2)c1 | . | 13 | 82* | . | . | 90* | 86* | 41*
CCOc1ccc(Cn2cc(F)c(=O)[nH]c2=O)cc1 | 0 | 0 | 7 | . | -2 | 16 | . | .
SMILES | BaF3 tox | IEC-6 tox-1 | KLF5 inh | APP 5UTR inh | Ba/F3 V617F tox | aSyn 5UTR inh | KLF5 confirm | IEC-6 tox-2
CCN1C=CC(=C2C(=O)c3ccccc3C2=O)C=C1 | 14 | 12 | 87* | 70* | 6 | 96* | 96* | 9
CCCCC(=O)NC(c1ccc(N(CC)CC)cc1)c1ccc2cccnc2c1O (configuration not stated) | . | 11 | 68* | . | . | 68* | 85* | 44*
C/C(=N\OCc1cccc(C(=O)O)c1)c1ccc(Cl)cc1 | 4 | 6 | 64* | . | 2 | 104* | 51 | -1
COCCCNC(=O)C1Cc2cc(S(=O)(=O)N3CCCC3)ccc2N1C(C)=O (configuration not stated) | . | 0 | -9 | . | . | 15 | . | .
Cc1ccccc1OCC(=O)Nc1cccc(C(=O)O)c1 | 3 | -2 | 95* | 68* | -1 | 105* | 96* | 4
CC(C)(C)c1ccc(-c2noc(CCC(=O)NCc3ccco3)n2)cc1 | 26 | -1 | 62* | 68* | -3 | 77* | 65* | 11
O=C(c1c[nH]c2ccccc12)C(O)C(c1ccccc1)N1CCOCC1 (configuration not stated) | 4 | -3 | -11 | -6 | -4 | -13 | . | .
Cc1cc(C)cc(OCCCCn2cncn2)c1 | . | -2 | -26 | . | . | 8 | . | .
Cn1c(=O)[nH]c(Nc2ccccc2)c([N+](=O)[O-])c1=O | 1 | -4 | -5 | -8 | -1 | 3 | . | .
CCOc1cc(Cl)c(CNCCCN2CCOCC2)cc1OC | . | 6 | -10 | . | . | -17 | . | .
O=C1CCCc2nc3c(cc21)C(O)Oc1c-3ccc2ccccc12 (configuration not stated) | 6 | -2 | -6 | -157 | -1 | -118 | . | .
O=C(O)c1cccc(COc2ccc3c(c2)CCC3)c1 | -1 | 0 | 98* | . | 3 | 81* | 100* | 0
CC(OC(=O)c1nc(Cl)ccc1Cl)C(=O)Nc1ccc2c(c1)OCCO2 (configuration not stated) | . | . | . | . | . | -10 | . | .
COc1ccc2nc(NC(=O)CSC(C)C(=O)Nc3cc(C)on3)sc2c1 (configuration not stated) | . | . | . | . | . | -37 | . | .
Cc1ccc(/C=C2\SC(=S)N(CCCC(=O)NC3CCCC3)C2=O)cc1 | . | 3 | 65* | . | . | 98* | 4 | 5
Clc1cccc(N2CCN(Cc3ccc(Br)o3)CC2)c1 | . | 1 | -33 | . | . | -2 | . | .
CN(c1ccc(C(=O)NCc2ccncc2)cc1)S(=O)(=O)c1ccc(Cl)cc1 | . | 0 | -23 | . | . | 1 | . | .
COc1cc(C(=O)N/N=C(\C)c2ccccn2)cc(OC)c1OC | . | 96* | 84* | . | . | 109* | 59 | 35*
Cc1cccc(NC(=O)CSc2nnc(-c3ccncc3)n2CC2CCCO2)c1 (configuration not stated) | . | -7 | -10 | . | . | 11 | . | .
CCN(CC)CCn1nc2c3c(cccc3c1=O)-c1ccccc1-2 | 100* | 87* | 72* | 68* | 102* | 26 | 9 | 75*
O=C(Nc1cccc(C(=O)Nc2ccc(Cl)cn2)c1)c1ccccc1 | . | 8 | -30 | . | . | -32 | . | .
Oc1c(Cl)cc(CN2CCCCC2)c2cccnc12 | . | 7 | 98* | . | . | 38 | 92* | 12
CC(NC(=O)COc1ccc(Br)cc1)C1CCCO1 (configuration not stated) | . | 0 | -14 | . | . | 2 | . | .
Cc1ccsc1/C=N/NC(=O)C(N)=O | 5 | -3 | -35 | -26 | -1 | -57 | . | .
